Screens: PubChem, several laboratories
Only a selection was taken, and hits are over-represented in it overall.
GIRK2 act: Activators of human GIRK2-containing channels | P48051 | HEK293 GIRK2/NPY4 cells, thallium flux fluorescence | activation (% efficacy), % for hits at 37.5 µM | 34,000 tested, under 10 active | AID 1259324;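 active = primary screen hit, no activity in plain HEK293 cells, and in GIRK2-only cells above 5% efficacy rising with concentration; inactive = the rest, including fluorescent compounds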;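 also: efficacy is normalized control-subtracted fluorescence 15 s after thallium addition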
GluA2 TARP mod: modulators of AMPA receptor GluA2-stargazin complexes. O88602+P19491. calls only at 30 µM. 40,000 compounds, 3.5% hits. HEK293 GluA2+stargazin, membrane potential dye (FDSS), glutamate EC50; hits were called plate by plate, in both directions;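 active = any of four per-well response measures lying three or more SD from its plate-wide compound average, in either direction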
The depositor's hits bear a star.

`O=C(Nc1ccc(-n2cnnn2)cc1)c1csc(-c2cnccn2)n1` gave GIRK2 act inactive and GluA2 TARP mod inactive.
COc1ccc(C(=O)Nc2ccc(N3CCCC3=O)cc2)cc1 was read as GIRK2 act inactive and GluA2 TARP mod active.
For C=CCN1C(=O)SC(CC(=O)Nc2ccc(Br)cc2)C1=O (stereo not drawn) the results were GIRK2 act inactive and GluA2 TARP mod active.
For O=C(Nc1ccc2c(c1)OCO2)C1CCN(c2ccc(-c3ccc(Cl)cc3)nn2)CC1 the results were GIRK2 act inactive and GluA2 TARP mod active.
`Cc1cc(C)c2sc(N3CCN(C(=O)CS(=O)(=O)Cc4ccccc4)CC3)nc2c1` gave GIRK2 act inactive and GluA2 TARP mod inactive.
CC(=O)N1CCc2c(sc(NC(=O)c3ccc(S(=O)(=O)C(C)C)cc3)c2C(N)=O)C1 was read as GIRK2 act inactive and GluA2 TARP mod active.
For CCOc1ccc(-n2nnnc2CN2CCN(C(=O)c3c(F)cccc3Cl)CC2)cc1 the results were GIRK2 act inactive and GluA2 TARP mod active.
For CC(=O)Oc1ccc2c(=O)c(Oc3ccc(Br)cc3)coc2c1 the results were GluA2 TARP mod inactive.
O=C(c1nc2ccccc2s1)N(CCc1ccccc1)Cc1ccccn1 was read as GIRK2 act inactive and GluA2 TARP mod active.
For Cc1cccc(N2CC(c3nc4ccccc4n3CC(=O)N3CCOCC3)CC2=O)c1 (stereo not drawn) the results were GIRK2 act inactive and GluA2 TARP mod inactive.
For CCOC(=O)CCC(=O)Nc1ccc(CC(=O)N2CCC(O)CC2)cc1 the results were GIRK2 act inactive and GluA2 TARP mod inactive.
`Cc1ccc(C(=O)Nc2ccc(C(=O)NCCNC(=O)c3ccccc3C)cc2)cc1` gave GluA2 TARP mod active.
For CN1C(=O)C(C)(C)COc2cc(NC(=O)c3ccc4nsnc4c3)ccc21 the results were GIRK2 act inactive and GluA2 TARP mod active.
For CN(C)c1ccc(N2C(=O)c3cccc4cccc(c34)C2=O)cc1 the results were GluA2 TARP mod inactive.
Screening O=C(Nc1c2c(nn1-c1ccccc1)CS(=O)(=O)C2)C(=O)N1CCCCC1 returned GIRK2 act inactive and GluA2 TARP mod inactive.
For Cc1nc(NCC2CCCO2)nc(NC2CCCCC2)c1[N+](=O)[O-] (stereo not drawn) the results were GIRK2 act inactive and GluA2 TARP mod active.
`CCS(=O)(=O)N1CCCc2cc(NC(=O)NCc3ccccc3)ccc21` gave GIRK2 act inactive and GluA2 TARP mod inactive.
O=C(Cc1ccc(NC(=O)C23CC4CC(CC(C4)C2)C3)cc1)NC1CC1 was read as GIRK2 act inactive and GluA2 TARP mod inactive.
CC(C)(C)NC(=O)N1CCC(CNC(=O)c2cc(-c3ccccc3)on2)CC1 was read as GIRK2 act inactive and GluA2 TARP mod inactive.
C=CCn1c(N/N=C/c2cccc(OC)c2O)nc2c1c(=O)n(C)c(=O)n2C was read as GluA2 TARP mod active.
`CC(C)CN(C1CCS(=O)(=O)C1)S(=O)(=O)c1ccc(Br)cc1` (stereo not drawn) gave GluA2 TARP mod inactive.
Screening CCc1nnc(NS(=O)(=O)c2ccc(NC(=O)c3ccc(Br)s3)cc2)s1 returned GluA2 TARP mod inactive.
`CCCS(=O)(=O)N1CCCc2cc(NS(=O)(=O)c3cc(C)ccc3OCC)ccc21` gave GluA2 TARP mod inactive.
Cc1onc(-c2ccccc2Cl)c1C(=O)Nc1ccc(CC(=O)N2CCCC2)cc1 was read as GIRK2 act inactive and GluA2 TARP mod inactive.
`O=C(c1cccs1)N(CCCn1ccnc1)c1nc2ccccc2s1` gave GIRK2 act inactive and GluA2 TARP mod inactive.
Screening COc1ccc(NC(=O)c2ccc([N+](=O)[O-])cc2Cl)cc1N1CCCC1=O returned GIRK2 act inactive and GluA2 TARP mod inactive.
Screening O=C(NCC1(c2cccs2)CC1)Nc1cccc(C(F)(F)F)c1 returned GIRK2 act inactive and GluA2 TARP mod inactive.
For CC(=O)Nc1ccc2c(c1)CC(=O)N2C the results were GluA2 TARP mod inactive.
Screening Cc1cc2nc(N(CCN3CCOCC3)C(=O)c3ccco3)sc2cc1C returned GIRK2 act inactive and GluA2 TARP mod inactive.
`CCOc1cccc2sc(NC(=O)c3ccnn3C)nc12` gave GluA2 TARP mod inactive.
For Cc1ccc(F)cc1NC(=O)Cc1nnc(-c2ccsc2)o1 the results were GIRK2 act inactive.
Screening COCCCNC(=O)C(=O)Nc1c2c(nn1-c1ccc(Cl)cc1)CS(=O)(=O)C2 returned GluA2 TARP mod inactive.
`O=C(CSc1ccc(NC(=O)c2ccco2)nn1)Nc1ccccc1C(F)(F)F` gave GIRK2 act inactive and GluA2 TARP mod inactive.
COc1ccc(Cl)cc1NC(=O)C(=O)NCC(c1cccs1)N(C)C (stereo not drawn) was read as GIRK2 act inactive and GluA2 TARP mod active.
Screening O=C(NC(c1ccccc1)c1ccccc1)c1csc(-c2cnccn2)n1 returned GIRK2 act inactive and GluA2 TARP mod inactive.
For Cc1cccc(NC(=O)CSc2nc3nc(C)cc(C)c3c(=O)[nH]2)c1 the results were GluA2 TARP mod inactive.
O=C(NCC(O)(c1ccco1)C1CC1)NC1CCCCC1 (stereo not drawn) was read as GIRK2 act inactive and GluA2 TARP mod active.
`Cn1ccnc1N1CCN(CC(=O)N2CCc3ccccc32)CC1` gave GIRK2 act inactive and GluA2 TARP mod inactive.
`Cc1cccc(C(=O)N2CCN(c3nc(C)cc(N4CCCCC4)n3)CC2)c1` gave GluA2 TARP mod active.
Screening CCCC(=O)Nc1ccc(S(=O)(=O)N2CCN(c3ccc4nncn4n3)CC2)cc1 returned GIRK2 act inactive and GluA2 TARP mod active.
O=C(NCc1n[nH]c(=O)c2ccccc12)c1cccc(-n2cnnn2)c1 was read as GIRK2 act inactive and GluA2 TARP mod active.
For NS(=O)(=O)c1ccc(NC(=O)CC2=NS(=O)(=O)c3ccccc3N2)cc1 the results were GIRK2 act inactive and GluA2 TARP mod inactive.
For COc1ccccc1N1CCN(C(=O)Cc2cc(-c3ccc4c(c3)OCCO4)on2)CC1 the results were GIRK2 act inactive and GluA2 TARP mod inactive.
Screening Cc1ccc(C)c(Cn2nc(-c3ccc(Cl)cc3)ccc2=O)c1 returned GIRK2 act inactive and GluA2 TARP mod inactive.
For O=C(Nc1nccs1)c1ccc(-c2ccc(F)cc2)o1 the results were GluA2 TARP mod inactive.
`COc1cccc2sc(N(CCCN(C)C)C(=O)c3cc(C)nn3C)nc12` gave GIRK2 act inactive and GluA2 TARP mod inactive.
For O=c1c(O)c(-c2ccccc2)oc2ccccc12 the results were GluA2 TARP mod inactive.
`CCOC(=O)c1c(NC(=O)COc2cccc3c2CCN(Cc2ccc(Br)cc2)C3=O)sc2c1CCC2` gave GluA2 TARP mod active.
`COc1ccc(C)cc1S(=O)(=O)N1CCN(c2ccc(-c3ccccc3)nn2)CC1` gave GIRK2 act inactive and GluA2 TARP mod inactive.
For O=C(CCCS(=O)(=O)c1ccccc1)Nc1nc(-c2cccs2)cs1 the results were GIRK2 act inactive and GluA2 TARP mod inactive.
Screening O=C(NCc1ccccc1)N1CCN(c2ccc3nnc(-c4ccco4)n3n2)CC1 returned GIRK2 act inactive and GluA2 TARP mod active.
Cc1ccc(-n2nnc(C(=O)Nc3nccs3)c2C)cc1 was read as GIRK2 act inactive and GluA2 TARP mod inactive.
